Data from PubChem BioAssay (NCATS).
Results filed as inconclusive are left out. Calls of active or inactive are those of the source. Calls come from the whole dose curve; as a rule, active = well fitted cell-killing curve with a large enough effect; inconclusive = small, poorly fitted or top-dose-only effect, or effect the other way; inactive = no such curve, though single readings can be large or run the other way.

assay: Quantitative High-Throughput drug screen in 47 multiple myeloma cell lines against the NCATS MIPE library collection: H1112_PLB cell viability assay (AID 1918967; note: nearly all actives have a fitted effect of over 30% in size); conditions: H1112 myeloma cells viability, ATP luminescence, 48 h; series mostly up to 45.8 µM; viability: at the top concentration
Outline: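 Inhibition of cell viability is measured here. Each line was plated at 500 cells per well, treated with MIPE 4.0 drugs, kept 48 hours at 37C, then assayed for ATP content by CellTiter-Glo luminescence.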
Potency is the fitted concentration of half-maximal effect.

SMILES | viability | Potency
CC[C@H]1OC(=O)[C@H](C)[C@@H](O[C@H]2C[C@@](C)(OC)[C@@H](O)[C@H](C)O2)[C@H](C)[C@@H](O[C@@H]2O[C@H](C)C[C@H](N(C)C)[C@@H]2O)[C@](C)(O)C[C@@H](C)CN(C)[C@H](C)[C@@H](O)[C@]1(C)O | 127% (inactive) | –
CCS(=O)(=O)N1CC(CC#N)(n2cc(-c3ncnc4[nH]ccc34)cn2)C1 | 120% (inactive) | –
CC(=O)Nc1ccc([C@H](C)C(=O)Nc2ncc(C(C)C)s2)cc1 | – | 4.18 µM (active)
CC(C(=O)O)c1ccc(-c2ccccc2)c(F)c1 (centres undefined) | – | 18.7 µM (active)
O=C(N[C@@H](c1ccccc1)[C@@H]1CCCCN1)c1cccc(C(F)(F)F)c1Cl | – | 14.8 µM (active)
CC[C@H]1OC(=O)[C@H](C)C(=O)[C@H](C)[C@@H](O[C@H]2O[C@H](C)C[C@H](N(C)C)[C@@H]2O)[C@](C)(OC)C[C@@H](C)C(=O)[C@H](C)[C@H]2N(CCCCn3cnc(-c4cccnc4)c3)C(=O)O[C@]12C | – | 13.2 µM (active)
CC(C)(C)C(=O)Oc1ccc2c(c1)nc(NC(=O)c1cccc([N+](=O)[O-])c1)n2CCCO | 112% (inactive) | –
CN1C[C@H]2c3ccccc3Oc3ccc(Cl)cc3[C@@H]2C1 | 76.5% (inactive) | –
O=c1cc(-c2ccccc2)oc2cc(O)c(O)c(O)c12 | – | 20.9 µM (active)
O=c1c(-c2ccc(O)cc2)coc2cc(O)ccc12 | 123% (inactive) | –
C[C@H](NC(=O)C(=O)Nc1ccccc1C(C)(C)C)C(=O)N[C@@H](CC(=O)O)C(=O)COc1c(F)c(F)cc(F)c1F | 108% (inactive) | –
CCn1cc(C(=O)O)c(=O)c2ccc(C)nc21 | 84.8% (inactive) | –
O=C1Nc2ccc(Cl)cc2C(C#CC2CC2)(C(F)(F)F)O1 (centres undefined) | – | 23.5 µM (active)
CN1CCN(CCOc2cc(OC3CCOCC3)c3c(Nc4c(Cl)ccc5c4OCO5)ncnc3c2)CC1 | – | 23.5 µM (active)
CC1(C)CCC[C@@]2(C)[C@@H]1CC[C@@]1(C)OC(=O)C[C@H]21 | 102% (inactive) | –
CNC(=O)c1ccccc1Sc1ccc2c(C=Cc3ccccn3)n[nH]c2c1 | – | 0.296 µM (active)
NC(=O)c1ccc2nc(-c3ccc(Oc4ccc(Cl)cc4)cc3)[nH]c2c1 | 97.6% (inactive) | –
CC1(C)S[C@H]2[C@H](NC(=O)[C@@H](N)c3ccc(O)cc3)C(=O)N2[C@@H]1C(=O)O | 116% (inactive) | –
O=C1C[C@@H](c2ccc(O)cc2)Oc2cc(O)cc(O)c21 | 95.2% (inactive) | –
CS(=O)c1ccc(-c2nc(-c3ccc(F)cc3)c(-c3ccncc3)[nH]2)cc1 (centres undefined) | – | 48.1 µM (active)

SMILES | viability | Potency
CCC(=O)NC[C@H](Cc1ccc(OCCc2nc(-c3ccccc3)oc2C)cc1)NC(C)=CC(=O)c1ccc(C(F)(F)F)cc1 | 93.2% (inactive) | –
NC[C@@H]1O[C@@H](O[C@H]2[C@@H](O)[C@H](O[C@@H]3[C@@H](O)[C@@H](N)C[C@H](N)[C@H]3O[C@H]3O[C@H](CN)[C@@H](O)[C@@H](O)[C@H]3N)O[C@H]2CO)[C@H](N)[C@@H](O)[C@@H]1O | 107% (inactive) | –
CCC(CC)[C@H](NC(C)=O)[C@@H]1[C@H](O)[C@@H](C(=O)O)C[C@@H]1N=C(N)N | 94.3% (inactive) | –
O=c1c(O)c(-c2ccc(O)cc2)oc2cc(O)cc(O)c12 | – | 20.9 µM (active)
CO[C@H]1C(=O)[C@]2(C)[C@@H](OC)C[C@H]3OC[C@@]3(OC(C)=O)[C@H]2[C@H](OC(=O)c2ccccc2)[C@]2(O)C[C@H](OC(=O)[C@H](O)[C@@H](NC(=O)OC(C)(C)C)c3ccccc3)C(C)=C1C2(C)C | 44.4% (inactive) | –
COc1ccc2cccc(CCNC(C)=O)c2c1 | 110% (inactive) | –
CCNc1cc(NC2CCC(O)CC2)nc(Nc2ccc3c(ccn3Cc3ccccc3)c2)n1 (centres undefined) | – | 18.7 µM (active)
C[C@@H]1CCN(C(=O)CC#N)C[C@H]1N(C)c1ncnc2[nH]ccc12 | 99.1% (inactive) | –
NC1CCC(Nc2nc(Nc3ccc(C(=O)N4CCCCC4)cc3)c3ncn(-c4cccc(F)c4)c3n2)CC1 (centres undefined) | 93.7% (inactive) | –
CN(C)Cc1ccc(-c2nc3cccc4c3n2CCNC4=O)cc1 | – | 20.9 µM (active)
CC(C)C[C@H](CC(=O)O)C(=O)N[C@@H](Cc1c[nH]c2ccccc12)C(=O)N[C@@H](C)c1ccccc1 | 115% (inactive) | –
COc1cc(NC(=O)c2ccc(-c3ccc(Cl)cc3)o2)cc(OC)c1 | – | 2.96 µM (active)
O=c1cc(-c2cccc3c2Sc2ccccc2S3)oc(N2CCOCC2)c1 | – | 20.9 µM (active)
CC(C)n1cnc2c(NCCCCCCNC(=O)OC(C)(C)C)nc(NCCO)nc21 | – | 23.5 µM (active)
CO[C@H]1C=CO[C@@]2(C)Oc3c(C)c(O)c4c(O)c(c5c(c4c3C2=O)NC2(CCN(CC(C)C)CC2)N=5)=NC(=O)C(C)=CC=C[C@H](C)[C@H](O)[C@@H](C)[C@@H](O)[C@@H](C)[C@H](OC(C)=O)[C@H]1C | 90.9% (inactive) | –
O=C(O)c1ccccc1C(=O)Nc1ccc(-c2ccccc2)cc1 | 113% (inactive) | –
Cc1ccc(C(C)(O)c2nc3ccccc3s2)c(C)c1 (centres undefined) | 110% (inactive) | –
NC(CO)(CO)CCc1ccc(Sc2cccc(OCc3ccccc3)c2)cc1Cl | – | 16.6 µM (active)
O=C(O)[C@H]1O[C@H](Oc2cc3oc(-c4ccccc4)cc(=O)c3c(O)c2O)[C@H](O)[C@@H](O)[C@H]1O | 119% (inactive) | –
